Source: PubChem BioAssay
This is a sample that favours compounds with a hit; in the whole collection about 2.7% have one here.
gsp antag = antagonizes gsp, the McCune-Albright syndrome mutation | gsp-mutant cells, cAMP HTRF, 30 min | Potency, µM (titrated, usually from 76.9 µM), for inactives: at the top dose activity change, negative = inhibition, hits mostly inhibitors | 340,000 tested, 0.4% active | AID 624288; calls by dose curve; cell line not stated here;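 further: intracellular cAMP measured with PDE inhibitor Ro 20-1724 present during compound exposure; potency means the concentration at half of the fitted maximal effect; on the % scale 0 is the no-effect control and ±100 the full control effect; nearly all actives have a fitted effect of over 65% in size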
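Measurement of cellular cAMP by homogeneous time-resolved fluorescence following a 30 min compound exposure at 37C. The PDE inhibitor […] was present throughout; the assay buffer was DPBS with 0.05% BSA and 0.005% Tween 20.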
ClpP mod = qHTS Assay for Activators of ClpP; ATP-dependent Clp protease proteolytic subunit (Bacillus subtilis (strain 168)), P80244; purified B. subtilis ClpP, FRET peptide cleavage, 20 min; Potency, µM (top dose mostly 57.5 µM), for inactives: top-dose activity change, negative = active; 340,000 tested, 1.9% active; active means well fitted falling curve with a large enough effect; inconclusive means small, poorly fitted or top-dose-only effect; inactive means no such curve, though single readings can be large or run the other way; further: potency means the concentration at half of the fitted maximal effect; the source files actives as falling curves though it sought activators and does not explain the sign; nearly all actives have a fitted effect of over 65% in size
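ClpP 10 microg/mL final, pH 8 Tris/KCl buffer with BSA, glycerol, Tween-20; compound pinned in; FRET-FV substrate; RT 20 min; Ex320/Em430; ΔFRET vs ADEP 5.8 microM, DMSO, no enzyme.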
pAkt inh = Akt phosphorylation inhibition; activity change, % for hits at 50 µM; 360,000 tested, 0.32% active; Neuro2A IGF-stimulated pAkt S473 HTRF, 20 min; stronger effect = lower value; AID 651550; in the data active means activity change below about -80%; inconclusive means mostly about -51% to -80%; further: on the % scale 0 is the no-effect control and ±100 the full control effect
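Single-point screen (50 µM final compound) in Neuro2A cells stimulated 20 min with 6 nM IGF at 37 deg C. After lysis, Ser473-phosphorylated Akt read by HTRF (ex 330 nm, em 615/665 nm) as the 665/615 ratio.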
gsp ag = activates gsp, the McCune-Albright syndrome mutation; AID 624287; Potency, µM (titrated, usually from 76.9 µM), for the others: at the top dose activation (cAMP increase), usual class: activators; gsp mutant cells, cAMP HTRF, 30 min; 340,000 tested, 0.13% active; active means well fitted activation curve with a large enough effect; inconclusive means small, poorly fitted or top-dose-only effect, or another doubt; inactive means no such curve, though single readings can be large or run the other way; cell line not stated here;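 further: phosphodiesterase inhibitor Ro 20-1724 added with compounds to block cAMP breakdown; potency means the concentration at half of the fitted maximal effect; nearly all actives have a fitted effect of over 60% in size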
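Cells stably selected in G418 were plated at 2000/well, grown 16-24 hr, then given compounds in DMSO with the PDE inhibitor […] (300 uM solution added) for 30 min at 37C; cAMP was read by HTRF.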
RXFP1 antag = blocks the human relaxin receptor RXFP1. Q9HBX9. HEK293-RXFP1, relaxin-stimulated cAMP HTRF, 30 min; stronger effect = lower value. activity change, negative = inhibition, % at 57.5 µM. 350,000 tested, 0.59% active;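 active means activity change of -60% or lower, but not beyond a set lower limit; inconclusive means change between -60% and -40%, or beyond the set limit; inactive means change above -40%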; further: on the % scale 0 is the no-effect control and ±100 the full control effect
Target sequence (Q9HBX9 whole entry, looked up): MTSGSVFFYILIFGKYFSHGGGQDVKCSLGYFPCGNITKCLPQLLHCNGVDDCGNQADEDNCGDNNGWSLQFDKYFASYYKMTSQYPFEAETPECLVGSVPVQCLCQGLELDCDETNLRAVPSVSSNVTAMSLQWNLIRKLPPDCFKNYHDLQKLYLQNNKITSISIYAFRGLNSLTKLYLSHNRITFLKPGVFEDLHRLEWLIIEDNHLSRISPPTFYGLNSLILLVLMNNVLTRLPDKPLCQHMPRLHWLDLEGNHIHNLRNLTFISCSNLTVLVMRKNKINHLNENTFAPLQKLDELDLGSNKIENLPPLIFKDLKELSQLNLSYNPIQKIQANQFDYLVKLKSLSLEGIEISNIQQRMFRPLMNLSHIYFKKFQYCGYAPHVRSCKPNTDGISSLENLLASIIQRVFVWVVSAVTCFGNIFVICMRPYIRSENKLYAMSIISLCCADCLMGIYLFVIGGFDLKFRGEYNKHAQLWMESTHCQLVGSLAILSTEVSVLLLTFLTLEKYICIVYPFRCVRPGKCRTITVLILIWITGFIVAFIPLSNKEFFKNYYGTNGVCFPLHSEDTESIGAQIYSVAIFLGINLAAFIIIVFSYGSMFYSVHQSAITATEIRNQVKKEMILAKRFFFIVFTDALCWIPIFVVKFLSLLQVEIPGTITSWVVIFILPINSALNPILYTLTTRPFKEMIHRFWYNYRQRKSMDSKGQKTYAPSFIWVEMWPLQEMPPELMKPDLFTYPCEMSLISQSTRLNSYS
RXFP1 agonist = agonists of human relaxin receptor RXFP1 | Q9HBX9 | HEK293T-RXFP1 cAMP TR-FRET, 30 min; response scale: percent of porcine relaxin response, buffer zero | Potency, µM (series often up to 57.5 µM), inactives show at the highest dose activation, hits mostly activators | 370,000 tested, 0.3% active; active means well fitted activation curve with a large enough effect; inconclusive means small, poorly fitted or top-dose-only effect; further: potency means the concentration at half of the fitted maximal effect; on the % scale 0 is the no-effect control and ±100 the full control effect; nearly all actives have a fitted effect of over 60% in size
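cAMP rise read by TR-FRET after 30 min, 37C compound exposure (up to 58 uM) in RXFP1-transfected HEK293 cells with Ro 20174 present. EC50 from Hill-equation fits, with 29 nM porcine relaxin as 100% and buffer as basal.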
* hit, by the source's call; [ ] = dose if it differs, or a comment.

What do the screens show for `CCOC(=O)c1oc2ccc(S(=O)(=O)n3nc(-c4ccccc4)cc3N)cc2c1C`?
gsp antag: 7.9µM*; ClpP mod: 1%; pAkt inh: inactive; gsp ag: -34%; RXFP1 agonist: 0%

What do the screens show for `O=C(CC(NS(=O)(=O)c1ccc(Cl)cc1)c1ccco1)NCc1ccco1` (stereo not given)?
gsp antag: 1%; ClpP mod: 25µM*; pAkt inh: inactive; gsp ag: 5%; RXFP1 antag: 12; RXFP1 agonist: -5%

Results for COc1cccc(-c2nn(-c3ccccc3)cc2CO)c1 ?
gsp antag: -7%; ClpP mod: 0%; pAkt inh: inactive; gsp ag: 0%; RXFP1 antag: -7; RXFP1 agonist: 1%

How did CCOc1nc(-c2ccc(C)cc2)ccc1-c1noc(COC)n1 do in these assays?
gsp antag: -15%; ClpP mod: 32µM*; pAkt inh: inactive; gsp ag: -4%; RXFP1 antag: -20; RXFP1 agonist: 1%

What do the screens show for `CCOc1ccc2oc(C(=O)OCC(=O)N3CCCC(C)C3)c(C)c2c1` (stereo not given)?
gsp antag: inconclusive; ClpP mod: 28µM*; pAkt inh: inactive; gsp ag: 0%; RXFP1 antag: -9; RXFP1 agonist: 1%

How did O=C(NCc1ccc(F)cc1)c1ccc(S(=O)(=O)Nc2cccc(C(F)(F)F)c2)cc1 do in these assays?
gsp antag: -5%; ClpP mod: 14µM*; pAkt inh: inactive; gsp ag: -33%; RXFP1 antag: 7; RXFP1 agonist: 3%

How did CC(C)CCNC(=O)COc1ccc2c3c(c(=O)oc2c1)CCC3 do in these assays?
gsp antag: 7%; ClpP mod: 10µM*; pAkt inh: inactive; gsp ag: 1%; RXFP1 antag: -13; RXFP1 agonist: 6%

What do the screens show for `O=C(O)c1ccc(S(=O)(=O)N2CCC3(CC2)CC(=O)c2ccccc2O3)cc1`?
gsp antag: 6%; ClpP mod: 32µM*; pAkt inh: inactive; gsp ag: -26%; RXFP1 antag: -14; RXFP1 agonist: 2%

How did N/C(=N\OC(=O)COc1ccccc1Cl)c1ccccn1 do in these assays?
gsp antag: 3%; ClpP mod: 14µM*; pAkt inh: inactive; gsp ag: 8%; RXFP1 antag: 4; RXFP1 agonist: 0%

Results for Cc1cccn2c(=O)c3cc(C#N)c(=NC(=O)c4ccncc4)n(CCCOC(C)C)c3nc12 ?
gsp antag: -21%; ClpP mod: 7%; pAkt inh: inactive; gsp ag: 19%; RXFP1 antag: -15; RXFP1 agonist: 15%

How did COC(=O)CSc1nc(-c2ccc(C)cc2)c2c(c1C#N)CCCC2 do in these assays?
gsp antag: -18%; ClpP mod: 28µM*; pAkt inh: inactive; gsp ag: 7%; RXFP1 antag: -1; RXFP1 agonist: 2%

What do the screens show for `O=C(Nc1ccccc1)c1cc2c(=O)c3ccccc3oc2nc1C(F)(F)F`?
gsp antag: 14%; ClpP mod: 2%; pAkt inh: -94%*; gsp ag: inconclusive; RXFP1 antag: 1; RXFP1 agonist: inconclusive

Results for Cc1ccccc1-c1nnc(CN2CCN(c3cccc(C)c3C)CC2)o1 ?
ClpP mod: -1%; RXFP1 antag: -34; RXFP1 agonist: -1%

Results for COc1cccc(N2CC(C(=O)N3CCC4(CC3)CC(=O)c3ccccc3O4)CC2=O)c1 (stereo not given) ?
gsp antag: -6%; ClpP mod: 28µM*; pAkt inh: inactive; gsp ag: -23%; RXFP1 antag: -15; RXFP1 agonist: -1%

What do the screens show for `CC(=O)N1CCCc2cc(S(=O)(=O)N(C)CC(=O)Nc3ccc(C(C)C)cc3)ccc21`?
ClpP mod: -1%; RXFP1 antag: -25; RXFP1 agonist: 2%

What do the screens show for `COc1ccc(-n2c(C)c(C)c3c(NCCCN(C)C)ncnc32)cc1`?
gsp antag: -4%; pAkt inh: inactive; gsp ag: 31%; RXFP1 antag: -2; RXFP1 agonist: 0%

Results for Cc1cc(O)ccc1NC(=O)c1ccccc1 ?
gsp antag: -1%; ClpP mod: 0%; pAkt inh: inactive; gsp ag: -20%; RXFP1 antag: 5; RXFP1 agonist: -1%

What do the screens show for `COc1ccc(-n2c(SCC(=O)c3ccccc3)nc3c([nH]c4ccccc43)c2=O)cc1`?
ClpP mod: -1%; RXFP1 agonist: 2%

How did NC(=O)c1cccc(-c2ccnc3c2CC(C(=O)NCCc2ccccc2)O3)c1 (stereo not given) do in these assays?
ClpP mod: -7%; pAkt inh: inactive

What do the screens show for `CC(C)(C)c1ccc(C(=O)CCC(=O)OCC(=O)NCCc2ccc(S(N)(=O)=O)cc2)cc1`?
gsp antag: 32µM*; ClpP mod: -4%; pAkt inh: inactive; gsp ag: 1%; RXFP1 antag: -39; RXFP1 agonist: 0%

What do the screens show for `Cc1cc2nc(-c3ccc(NC(=O)C(C)C)cc3)oc2cc1C`?
gsp antag: -2%; ClpP mod: 31%; pAkt inh: inactive; gsp ag: -1%; RXFP1 antag: -2; RXFP1 agonist: 2%

How did CCN(CC)c1ccc(NC(=O)Nc2ccccc2C(F)(F)F)cc1 do in these assays?
gsp antag: 8%; ClpP mod: 1%; pAkt inh: -116%*; gsp ag: 20%; RXFP1 antag: -8; RXFP1 agonist: -3%

How did Cn1c2ccccc2c2ncn(CCCN3CCOCC3)c(=O)c21 do in these assays?
gsp antag: 17%; ClpP mod: 25µM*; pAkt inh: inactive; gsp ag: 3%; RXFP1 antag: 3; RXFP1 agonist: 3%

Results for CCn1c(SCC(=O)Nc2ccc(-c3nc4ccc(C)cc4s3)cc2)nnc1-c1ccccc1 ?
RXFP1 agonist: 18%

How did O=C(Nc1ccc(F)cc1)N1CCOCC1 do in these assays?
gsp antag: 4%; ClpP mod: 0%; gsp ag: 12%; RXFP1 antag: 0; RXFP1 agonist: 0%

Results for CC(C)N(c1ccc(C=O)cc1)C(C)C ?
ClpP mod: -2%

Results for O=c1cc(-c2ccc([N+](=O)[O-])cc2)nc2cc(-c3ccc(F)cc3)[nH]n12 ?
gsp antag: 6%; ClpP mod: 1%; pAkt inh: inactive; gsp ag: -21%; RXFP1 antag: 2; RXFP1 agonist: -2%

Results for O=C(CSc1ccccc1)Nc1ccc(-c2nc3ccccc3[nH]2)cc1 ?
gsp antag: 3%; ClpP mod: -1%; pAkt inh: inactive; gsp ag: 30%; RXFP1 antag: -24; RXFP1 agonist: -1%
